Measurements as given in PubChem BioAssay.
Calls of active or inactive are those of the source.

Legend:
[1] = optical density shifts of acrAB sulA E. coli – strain DRC41, OD650, 48 h, E. coli filamentation inducer project, primary screen (AID 1152); conditions: higher = more signal, called active from +8 up or from −8 down;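 further: E. coli MC1000 strain DRC41 lacking acrAB efflux pump and sulA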
[2] = probe aLefty1 binding on compound microarray – biochemical, small-molecule microarray, 635/667 nm fluorescence, primary screen (AID 1153); conditions: higher = more signal;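 further: score merges spot fluorescence with signal-to-noise ratio from the scanned slide images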
[3] = plasmodial surface anion channel blockers, osmotic lysis – cell-based, P. falciparum Indochina, OD700, 1 h, primary screen (AID 1154); conditions: P. falciparum Indochina infected RBC osmotic lysis, higher = more signal, called active from +8 up or from −8 down
[4] = plasmodial surface anion channel blockers, osmotic lysis – cell-based, P. falciparum Indochina, OD700, 2 h, primary screen (AID 1155);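 further: lysis reports solute entry through the parasite surface anion channel PSAC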; conditions: P. falciparum Indochina infected erythrocytes, higher = more signal, called active from +8 up or from −8 down
[5] = changes in parasitized red cell lysis, either direction – P. falciparum Indochina, OD700, 3 h, PSAC antagonist project, primary screen (AID 1156); conditions: P. falciparum-infected erythrocytes, osmotic lysis, higher = more signal, called active from +8 up or from −8 down
[6] = plasmodial surface anion channel blockers, osmotic lysis – cell-based, P. falciparum Indochina, OD700, 18 h, primary screen (AID 1157); conditions: P. falciparum Indochina infected erythrocytes, osmotic lysis OD700, 18 h; higher = more signal, called active from +8 up or from −8 down
[7] = S6 kinase pathway phospho-S6 level changes – cell-based, A549, cytoblot, luminescence, serum-stimulated, primary screen (AID 1158); conditions: 5 h, higher = more signal;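 further: serum-stimulated A549 lung adenocarcinoma cells; signal is phosphorylated S6 detected by cytoblot immunostaining with HRP secondary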
[8] = biological target: NADPH oxidase 2 (Homo sapiens) (UniProt P04839); assay: compounds shifting NOX2 Amplex Red fluorescence – cell-based, HEK293-NOX2, PMA-stimulated, NOX inhibitor project, primary screen (AID 1159); conditions: 45 min, higher = more signal, called active from +8 up or from −8 down; further: test concentration not given here
[9] = biological target: NADPH oxidase 4 (Homo sapiens) (UniProt Q9NPH5); assay: compounds shifting NOX4 Amplex Red fluorescence – cell-based, HEK293-NOX4, tetracycline-induced, NOX inhibitor project, primary screen (AID 1160); conditions: HEK293-NOX4, Amplex Red H2O2 fluorescence, 45 min; higher = more signal, called active from +8 up or from −8 down
[10] = biological target: NADPH oxidase 5 (Homo sapiens) (UniProt Q96PH1); assay: compounds shifting NOX5 Amplex Red fluorescence – cell-based, HEK293-NOX5, NOX inhibitor project, primary screen (AID 1161); conditions: HEK293-NOX5, ionomycin, 45 min, higher = more signal
[11] = compound effects on lung adenocarcinoma cell viability – A549, calcein-AM fluorescence, 48 h, basal, profiling panel (AID 1162); conditions: higher = more signal; further: test concentration not given here
[12] = compound effects on differentiated 3T3-L1 adipocyte viability – cell-based, 3T3-L1 adipocytes, calcein-AM fluorescence, 48 h, basal, profiling panel (AID 1163); conditions: 3T3-L1 adipocytes viability, higher = more signal; further: test concentration not given here
[13] = compound effects on hepatocellular carcinoma cell viability – HepG2, calcein-AM fluorescence, 48 h, basal, profiling panel (AID 1164); conditions: higher = more signal; further: test concentration not given here
[14] = compound effects on multiple myeloma cell viability – MM1S, calcein-AM fluorescence, 48 h, basal, profiling panel (AID 1165); conditions: higher = more signal; further: test concentration not given here
[15] = calcein-AM signal in unstimulated myeloma cells – cell-based, calcein-AM fluorescence, 48 h, PK04 Diversity Set, profiling panel (AID 1166); conditions: RPMI8226 myeloma viability, higher = more signal;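 further: cells grown under basal conditions without added stimulus; test concentration not given here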
[16] = JC-1 mitochondrial signal, unstimulated HepG2 cells – cell-based, JC-1 fluorescence, 24 h, 100 nL compound, profiling panel (AID 1167); conditions: HepG2 mitochondrial potential, higher = more signal; further: test concentration not given here
[17] = JC-1 mitochondrial signal, unstimulated adipocytes – cell-based, JC-1 fluorescence, 3T3-L1 adipocytes, 24 h, 100 nL compound, profiling panel (AID 1168); conditions: JC-1 mitochondrial fluorescence, higher = more signal, called active from +8 up or from −8 down; further: test concentration not given here
[18] = JC-1 mitochondrial signal, unstimulated myeloma cells – cell-based, JC-1 fluorescence, RPMI8226, 24 h, 100 nL compound, profiling panel (AID 1169); conditions: JC-1 mitochondrial potential fluorescence, higher = more signal; further: test concentration not given here
[19] = JC-1 mitochondrial signal, unstimulated MM1S myeloma – cell-based, JC-1 fluorescence, 24 h, 100 nL compound, profiling panel (AID 1170); conditions: MM1S mitochondrial potential, higher = more signal; further: test concentration not given here
[20] = resazurin metabolic signal in A549 cells – cell-based, resazurin fluorescence, 24 h, PK04 Diversity Set, profiling panel (AID 1171); conditions: A549 viability, higher = more signal, called active from +8 up or from −8 down; further: test concentration not given here

Chain of NADPH oxidase 2 (Homo sapiens) (P04839 whole entry, looked up): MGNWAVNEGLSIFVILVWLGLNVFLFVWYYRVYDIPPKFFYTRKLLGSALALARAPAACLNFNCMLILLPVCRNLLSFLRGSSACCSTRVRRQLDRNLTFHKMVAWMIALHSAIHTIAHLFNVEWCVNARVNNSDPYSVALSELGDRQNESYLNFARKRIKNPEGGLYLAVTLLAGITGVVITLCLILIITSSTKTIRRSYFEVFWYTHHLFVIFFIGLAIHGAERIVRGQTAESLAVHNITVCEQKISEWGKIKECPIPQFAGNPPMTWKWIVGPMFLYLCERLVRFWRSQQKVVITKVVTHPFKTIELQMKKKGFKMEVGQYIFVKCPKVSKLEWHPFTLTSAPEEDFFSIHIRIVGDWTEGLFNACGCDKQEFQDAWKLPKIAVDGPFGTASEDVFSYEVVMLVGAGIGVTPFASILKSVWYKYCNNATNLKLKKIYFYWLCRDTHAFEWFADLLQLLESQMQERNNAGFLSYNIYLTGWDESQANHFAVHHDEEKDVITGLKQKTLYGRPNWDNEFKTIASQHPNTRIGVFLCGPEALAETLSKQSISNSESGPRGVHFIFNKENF
Chain of NADPH oxidase 4 (Homo sapiens) (Q9NPH5 whole entry, looked up): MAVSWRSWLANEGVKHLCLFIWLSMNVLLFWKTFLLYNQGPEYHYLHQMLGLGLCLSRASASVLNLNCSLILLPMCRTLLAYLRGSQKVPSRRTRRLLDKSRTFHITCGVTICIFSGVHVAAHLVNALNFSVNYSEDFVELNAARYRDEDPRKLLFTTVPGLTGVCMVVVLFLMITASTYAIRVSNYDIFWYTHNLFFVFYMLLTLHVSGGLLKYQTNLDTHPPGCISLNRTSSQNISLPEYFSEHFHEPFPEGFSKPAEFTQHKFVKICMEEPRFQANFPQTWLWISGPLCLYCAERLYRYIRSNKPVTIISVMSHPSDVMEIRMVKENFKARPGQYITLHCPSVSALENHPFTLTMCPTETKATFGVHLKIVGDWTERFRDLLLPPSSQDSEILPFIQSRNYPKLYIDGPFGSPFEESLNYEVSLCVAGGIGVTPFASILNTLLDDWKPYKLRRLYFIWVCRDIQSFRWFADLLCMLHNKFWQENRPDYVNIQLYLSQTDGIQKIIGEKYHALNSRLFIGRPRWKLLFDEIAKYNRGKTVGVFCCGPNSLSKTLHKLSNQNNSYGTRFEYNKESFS
Chain of NADPH oxidase 5 (Homo sapiens) (Q96PH1 whole entry, looked up): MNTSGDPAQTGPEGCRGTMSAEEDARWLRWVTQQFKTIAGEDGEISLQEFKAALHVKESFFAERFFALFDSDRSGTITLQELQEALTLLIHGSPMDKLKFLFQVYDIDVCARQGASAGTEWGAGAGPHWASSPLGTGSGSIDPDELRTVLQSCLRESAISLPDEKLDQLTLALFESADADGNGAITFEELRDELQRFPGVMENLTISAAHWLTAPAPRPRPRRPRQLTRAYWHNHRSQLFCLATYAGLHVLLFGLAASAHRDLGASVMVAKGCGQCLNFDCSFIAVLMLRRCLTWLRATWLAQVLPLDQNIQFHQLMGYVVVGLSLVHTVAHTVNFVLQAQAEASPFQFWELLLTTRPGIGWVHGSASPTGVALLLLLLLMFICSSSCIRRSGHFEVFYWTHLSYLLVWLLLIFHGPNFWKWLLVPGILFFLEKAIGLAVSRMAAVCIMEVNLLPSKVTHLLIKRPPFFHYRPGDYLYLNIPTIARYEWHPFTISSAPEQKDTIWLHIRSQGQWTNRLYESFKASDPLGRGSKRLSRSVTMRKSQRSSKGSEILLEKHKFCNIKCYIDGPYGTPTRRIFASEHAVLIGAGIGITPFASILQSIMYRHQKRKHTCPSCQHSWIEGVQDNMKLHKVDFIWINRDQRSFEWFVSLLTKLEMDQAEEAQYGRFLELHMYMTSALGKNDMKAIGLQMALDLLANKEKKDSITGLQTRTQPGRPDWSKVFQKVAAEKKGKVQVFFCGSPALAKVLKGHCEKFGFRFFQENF

SMILES | z-score [1] | composite z-score [2] | z-score [3] | z-score [4] | z-score [5] | z-score [6] | z-score [7] | z-score [8] | z-score [9] | z-score [10] | z-score [11] | z-score [12] | z-score [13] | z-score [14] | z-score [15] | z-score [16] | z-score [17] | z-score [18] | z-score [19] | z-score [20]
C=C(COC)C(=O)CC[C@H](OC(C)=O)c1cccc(OCCO)c1 | 0.527 (inactive) | -0.393 | 4.14 (inactive) | -1.22 (inactive) | 1.88 (inactive) | -1.48 (inactive) | 2.19 | -1.66 (inactive) | -0.724 (inactive) | -1.46 | -0.0614 | 1.55 | -0.116 | -2.94 | -1.07 | -0.331 | 0.715 (inactive) | 1.18 | 0.471 | -1.07 (inactive)
C=C(CCCC)/C(=C/C[C@H](OC(C)=O)c1ccc(CO)o1)c1cnc2ccccc2c1 | -0.134 (inactive) | 0.0557 | 5.4 (inactive) | 0.452 (inactive) | 0.435 (inactive) | 0.136 (inactive) | 0.307 | -0.719 (inactive) | -0.447 (inactive) | -0.582 | 0.0278 | -0.229 | 0.311 | -2.01 | -0.889 | -1.04 | -0.779 (inactive) | -0.143 | -0.238 | 0.398 (inactive)
C=C(COC)/C(=C/C[C@H](OC(=O)c1ccncc1)c1cccc(OCCO)c1)c1cc(C(=O)OC)ccc1OC | 0.395 (inactive) | 0.132 | 13.5 (active) | 2.26 (inactive) | 2.48 (inactive) | 0.773 (inactive) | -0.625 | 0.32 (inactive) | 0.00792 (inactive) | -1.51 | 0.404 | 0.987 | -0.0353 | -1.15 | -0.686 | 1.51 | 0.246 (inactive) | -0.351 | 0.0566 | 1.14 (inactive)
CCCN1C(=O)[C@]2(COC(c3ccc(OCCCO)cc3)=N2)Cc2ccccc21 | -0.516 (inactive) | 0.0927 | 16.9 (active) | 2.23 (inactive) | 2.31 (inactive) | 0.741 (inactive) | -0.0824 | -0.248 (inactive) | -0.0403 (inactive) | -1.42 | -0.78 | 0.585 | 0.302 | -1.6 | -0.688 | -0.0681 | -0.919 (inactive) | 0.391 | 0.148 | 0.212 (inactive)
CC(C)OC(=O)CC(=O)CC(O)c1ccc(C#N)cc1 (stereo not given) | 0.567 (inactive) | 0.213 | 1.96 (inactive) | -0.344 (inactive) | -0.745 (inactive) | -1.79 (inactive) | 1.02 | 0.574 (inactive) | -0.518 (inactive) | -0.252 | 0.633 | 0.612 | 1.01 | 0.526 | -0.116 | 0.615 | 0.497 (inactive) | -0.0971 | -1.44 | 0.617 (inactive)
CC(C)C(=C=CC[C@H](O)c1ccccc1OCCO)C[C@H](O)c1ccccn1 | 0.843 (inactive) | 0.129 | 4.75 (inactive) | 0.673 (inactive) | 2.42 (inactive) | 0.454 (inactive) | 1.16 | -0.222 (inactive) | -0.323 (inactive) | -1.28 | 0.82 | -0.27 | 1.33 | 0.198 | 0.0964 | 0.714 | 0.085 (inactive) | -0.332 | -1.3 | -0.607 (inactive)
C=CCOC(=O)[C@H]1[C@@H]2C(=O)O[C@@H](c3ccccc3)[C@@H](c3ccccc3)N2[C@@H](c2ccc(OCCOC(=O)[C@@H]3C[C@@H]4C(=O)NCC(=O)N4[C@@H]3c3ccc(O)cc3)cc2)[C@]12C(=O)Nc1ccccc12 | 2.47 (inactive) | 0.3 | 1.77 (inactive) | -0.0123 (inactive) | 0.708 (inactive) | -0.513 (inactive) | 1.14 | 2.07 (inactive) | 1.31 (inactive) | 1.1 | 0.422 | 0.905 | 1.49 | -0.459 | 0.776 | -1.35 | -0.577 (inactive) | -0.831 | -1.12 | 0.677 (inactive)
COCCOC(=O)N1C(=O)[C@@]2(c3cc(C#CCC(C(=O)OC)C(=O)OC)ccc31)[C@H](c1ccccc1OCCO)N1[C@H](c3ccccc3)[C@H](c3ccccc3)OC(=O)[C@H]1[C@@H]2C(N)=O | 0.483 (inactive) | 0.479 | 7.64 (inactive) | 2.55 (inactive) | 0.678 (inactive) | 1.42 (inactive) | -0.127 | 0.821 (inactive) | 0.383 (inactive) | -1.85 | 0.597 | 0.0915 | -1.58 | -3.4 | -4.17 | -0.603 | 1.69 (inactive) | -0.986 | -1.84 | -0.212 (inactive)
[N-]=[N+]=NCc1ccccc1C[C@]1(C(=O)NCC(O)CO)N=C(c2ccc(OCCCO)cc2)O[C@H]1c1ccccc1N=[N+]=[N-] (stereo not given in full) | 0.801 (inactive) | 0.12 | 31.1 (active) | 32.2 (active) | 2.92 (inactive) | 3.93 (inactive) | 0.828 | -0.689 (inactive) | -0.154 (inactive) | -1.77 | -0.13 | 1.27 | -0.35 | -1.09 | -1.11 | 0.0849 | 1.19 (inactive) | -0.893 | -0.384 | 0.0953 (inactive)
